Measurements as given in ChEMBL document CHEMBL1157539, “Thousands of chemical starting points for antimalarial lead identification” (Nature, 2010).
In all, about 13,000 compounds went through this assay and fewer than 10 showed an effect of 50% or more. A selection follows.

test system: Plasmodium falciparum; experiment: GSK_TCMDC: Inhibition of Plasmodium falciparum 3D7 LDH activity, using an LDH reporter assay. Test compounds present at 2uM; type: functional, organism-based

| Structure (SMILES) | inhibition [%] |
| --- | --- |
| COc1ccc(-c2ccc(NC(=O)c3ccccc3)cc2)cc1CN1CCCN(C)CC1 | 3 |
| C=CCn1c(=N)c(C(=O)NCc2ccc(F)cc2)cc2c(=O)n3cccc(C)c3nc21 | 0 |
| CC(C)(Oc1ccc(Cl)cc1)C(=O)NCCC1CCN(CCCCCNC(=O)/C=C/c2ccc(Cl)c(Cl)c2)CC1 | 0 |
| OC(CNCCCCCCNCC(O)c1ccc(Cl)c(Cl)c1)c1ccc(Cl)c(Cl)c1 (stereo not drawn) | 0 |
| Cc1cccc2nc(-c3ccc(-c4ccc(NC(=O)C(=O)c5cccn5C)cc4)cc3)[nH]c12 | 8 |
| C[C@H]1CN(Cc2cccc(-c3cc(CNC(=O)c4cccc(CC5CCN(C)CC5)c4)ccc3F)c2)CCN1C | 2 |
| Nc1c(I)cc(C(=O)Nc2ccc3nc4c(c(N)c3c2)CCCC4)cc1I | 2 |
| FC(F)(F)c1cccc(Nc2nc3nonc3nc2NC2C3CC4CC(C3)CC2C4)c1 (stereo not drawn) | 0 |
| COc1ccc2nccc([C@@H](O)CN3CCC(NCc4cc5cccc(O)c5[nH]4)CC3)c2c1 | 0 |
| Fc1ccc2[nH]c(-c3cccc(-c4cccc(CN5CCN(c6cnccn6)CC5)c4)c3)nc2c1 | 0 |
| O=C(Cc1ccccc1)NC(c1ccc(Cl)cc1)c1ccc2cccnc2c1O (stereo not drawn) | 0 |
| Cc1noc(C)c1-c1ccc2c(Nc3ccccc3C(C)(C)C)c(C(=O)NCc3ccccc3)cnc2c1 | 0 |
| Cc1cccc2nc(-c3ccc(-c4cccc(NC(=O)c5cncn5C)c4)s3)[nH]c12 | 0 |
| CC(C)CNCc1cccc(-c2cccc(CN(CCCN3CCN(C)CC3)C(=O)CCC3CCCC3)c2)c1 | 0 |
| Cc1cc(NC2CCN(CC3CCCCC3)C2)nc(Nc2ccc(Cl)cc2)n1 (stereo not drawn) | 0 |
| Cc1noc(C)c1-c1ccc2c(Nc3cccc4c3-c3ccccc3C4=O)c(C(=O)NCc3ccccc3I)cnc2c1 | 2 |
| CC(=O)Nc1ccc(OCCCCN(Cc2ccccc2C(F)(F)F)c2ccc(C#N)c(C(F)(F)F)c2)c(Cl)c1 | 0 |
| COc1ccc(-c2cccc(NC(=O)c3ccc(Cl)cc3)c2)cc1CN1CCNCC1 | 0 |
| COc1ccc2c(NN=Cc3ccc(F)cc3)ccnc2c1 | 0 |
| COc1ccc(C=NN=c2cc(C)[nH]c3ccccc23)cc1OC | 0 |
| COC(=O)c1cccc(CNCc2ccc(-c3cccc(-c4nc5cc(C(F)(F)F)ccc5[nH]4)c3)cc2)c1 | 6 |
| CCn1c(-c2nonc2N)nc2c(-c3ccccc3)ncc(OCCCCNCCc3ncc[nH]3)c21 | 0 |

| Structure (SMILES) | inhibition [%] |
| --- | --- |
| CCc1c[nH]c2c(N3CCCS3(=O)=O)cc(C(=O)N[C@@H](Cc3ccccc3)[C@H](O)CNC(C)(C)CCCC(C)C)cc12 | 0 |
| COc1ccc(C2CCC(NCCCCNC(=O)c3ccc(NC(=O)c4ccc(Cl)cc4)cc3)CC2)cc1 (stereo not drawn) | 0 |
| Cc1c(-c2ccc(C(=O)NC3CC(C)(C)NC(C)(C)C3)cc2)[nH]c2cc(Cl)c(Cl)cc12 | 0 |
| O=C(Nc1cccc(F)c1)c1ccc(C(=O)NC2CCN(CC3CCCCC3)CC2)cc1 | 0 |
| CC(C)NCc1ccc(-c2ccc(NC(=O)c3ccc(C#N)cc3)cc2)cc1 | 0 |
| FC(F)(F)c1ccc2[nH]c(-c3ccc(-c4cccc(CN5CCN(c6ccncc6)CC5)c4)cc3)nc2c1 | 2 |
| O=C(Nc1nc(-c2ccccn2)cc2ccccc12)c1cccc(Cl)c1 | 0 |
| NC(=O)C1CCN(Cc2cccc(-c3cccc(-c4nc5cc(F)ccc5[nH]4)c3)c2)CC1 | 3 |
| CC(C)(C)c1ccc(CNC(=O)c2ccc(CNC3CCC(N)CC3)s2)cc1 (stereo not drawn) | 4 |
| CC1(C)N=C(N)N=C(N)N1c1ccc(Cl)c(Cl)c1 | 0 |
| Cc1cc(=NN=Cc2ccccc2Cl)c2ccc(F)cc2[nH]1 | 0 |
| Cc1cc(CNCCCCCCCNCc2ccc(-c3ccccc3)cc2)ccc1O | 0 |
| Cc1cc(=NN=Cc2ccc(F)cc2)c2ccc(C(F)(F)F)cc2[nH]1 | 0 |
| COc1cc(C=NN=c2cc(C)[nH]c3ccccc23)cc(OC)c1OC | 0 |
| O=C(NCCc1ccccc1)N(Cc1ccccc1-c1ccc(CNC2CCCC2)cc1)C1CCN(Cc2ccccc2)CC1 | 1 |
| CCN(CC)CCN(Cc1ccc(-c2ccc(C(F)(F)F)cc2)cc1)C(=O)Cn1c(CCc2cccc(F)c2F)nc(=O)c2ccc(F)cc21 | 3 |
| COc1ccc(CNCc2ccc(F)cc2)cc1-c1ccc(OC)c(S(=O)(=O)NCCN2CCCC2)c1 | 5 |
| COc1ccc2c(N/N=C/c3cccc([N+](=O)[O-])c3)ccnc2c1 | 5 |
| CCCCN1CCN(CCCNc2c3ccccc3nc3ccccc23)CC1 | 0 |
| CON=Cc1ccn(-c2ccc(O)c3c2C[C@H]2C[C@H]4[C@H](N(C)C)C(O)=C(C(N)=O)C(=O)[C@@]4(O)C(O)=C2C3=O)c1 | 0 |
| CN(C)Cc1ccc(-c2ccc3c(Nc4ccc(Cl)cc4F)ccnc3c2)o1 | 0 |
| CN(C)c1ccc(-c2nc3cc(N)ccc3[nH]2)cc1 | 0 |

| Structure (SMILES) | inhibition [%] |
| --- | --- |
| Cc1cc(O)c(-c2cccc(Oc3ccc(Cl)cc3)c2)c(C)n1 | 0 |
| O=C(CNC(=O)c1ccc(O)cc1)Nc1ccc(-c2cccc(-c3nc4cc(C(F)(F)F)ccc4[nH]3)c2)cc1 | 3 |
| CCOc1cc[nH]c(=O)n1 | 5 |
| O=C(NCCCCN1CCC(c2ccc3c(c2OCCO)CCCC3)CC1)c1ccc2oc(-c3ccc(C(F)(F)F)cc3)cc2c1 | 4 |
| FC(F)(F)COc1ccc2ccccc2c1CCNCCCCNCCc1c(OCC(F)(F)F)ccc2ccccc12 | 0 |
| COc1ccc2nccc(N3CCC(CCNCc4cc5c(cn4)OCCO5)CC3)c2n1 | 7 |
| Cc1c2ccc(N(C)c3ccnc(Nc4ccc5c(c4)nc(NC(C)C)n5C)n3)cc2nn1C | 0 |
| COc1ccc(CNC(=O)Nc2cccc(-c3csc(NC(=N)N)n3)c2)cc1 | 1 |
| O=C(C=Cc1ccc(Cl)c(Cl)c1)NCCCCCN1CCC(CCNC(=O)/C=C/c2ccccc2)CC1 | 0 |
| CCN(CC)CCN(Cc1ccc(-c2ccc(C(F)(F)F)cc2)cc1)C(=O)Cn1c(CCc2ccc(F)cc2)nc(=O)c2ccccc21 | 0 |
| Cn1cccc1C(=O)C(=O)Nc1cccc(-c2ccc(-c3nc4cc(C(F)(F)F)ccc4[nH]3)cc2)c1 | 0 |
| CC(=O)Nc1ccc(C(=O)Nc2cccc(-c3cccc(-c4nc5cc(F)ccc5[nH]4)c3)c2)cn1 | 1 |
| Nc1ncc(-c2ccc3nccc(-c4ccncc4)c3c2)cc1S(=O)(=O)N1CCCCC1 | 3 |
| Cc1cc(NCC(c2ccccc2)c2ccccc2)nc(NCC2CCCCC2)n1 | 3 |
| N#Cc1cccc(C(=O)Nc2ccc(-c3ccc(CN4CCCC4)cc3)cc2)c1 | 0 |
| Cc1[nH]c(C)c(-c2ccc(OCc3cc(F)cc(F)c3)nc2)c(=O)c1Cl | 0 |
| CC(=O)Nc1ccc(CCNC(C)Cc2ccc(C(=O)Nc3ccc(CC(C)NCCc4cccc(Cl)c4)cc3)cc2)cc1 (stereo not drawn) | 0 |
| c1cc(-c2ccc(CNCCCN3CCOCC3)cc2)cc(-c2nc3ccccc3[nH]2)c1 | 0 |
| Clc1ccccc1C=NN=c1cc[nH]c2ccccc12 | 0 |
| O=C1CCCN1CCCNCc1ccc(-c2ccc(-c3nc4cc(F)ccc4[nH]3)cc2)cc1 | 0 |
| Cc1[nH]c(C)c(-c2ccc(C#Cc3ccc(F)cc3F)cc2)c(=O)c1Br | 0 |
| COc1ccc(OC)c(-c2ccc(=O)n(CC(=O)Nc3cccc4ccccc34)n2)c1 | 3 |

| Structure (SMILES) | inhibition [%] |
| --- | --- |
| CC(C)(C)c1ccc(CNC(=O)/C=C/c2ccc(-c3nc4cc(C(C)(C)C)ccc4[nH]3)cc2)cc1 | 0 |
| CN(C)CCCN1CCN(Cc2ccc(-c3ccc(-c4nc5ccccc5[nH]4)s3)cc2)CC1 | 4 |
| CC(C)Nc1nc(NCCc2c[nH]cn2)nc(Nc2ccc(Oc3ccccc3)cc2)n1 | 1 |
| CN1CCC(NC(=O)c2cc(Oc3ccc4c(c3)CCN4C(=O)Nc3cccc(C(F)(F)F)c3)ccn2)CC1 | 0 |
| FC(F)(F)COc1c(CCNCCCCNCCc2ccc3ccccc3c2OCC(F)(F)F)ccc2ccccc12 | 0 |
| CN(CCN)Cc1cccc(-c2cccc(-c3nc4cc(C(F)(F)F)ccc4[nH]3)c2)c1 | 0 |
| CC(C)CCCC(C)NC[C@@H](O)[C@H](Cc1ccccc1)NC(=O)c1cc(N2CCCC2=O)cc(N(c2ccccc2)S(C)(=O)=O)c1 (stereo partly drawn) | 0 |
| ON=C(c1nc2ccccc2[nH]1)c1nc2ccccc2[nH]1 | 6 |
| O=S(=O)(NCCN1CCCC1)c1cccc(-c2ccc(CNCc3ccsc3)cc2)c1 | 6 |
| COc1cccc(CCc2nc3c(N4CCC(Cc5ccccc5)CC4)cccc3n2CC2CNCCO2)c1 (stereo not drawn) | 4 |
| CCN(CC)CCN(Cc1ccc(-c2ccc(C(F)(F)F)cc2)cc1)C(=O)Cn1c(CCc2ccc(F)c(C#N)c2)nc(=O)c2ccccc21 | 0 |
| CCc1c(CCNCCCCCCNCCc2ccc(Br)cc2)ccc(O)c1O | 0 |
| Nc1c2c(nc3ccc(Oc4ccc(Cl)cc4)cc13)CCCC2 | 0 |
| Cc1cc(N[C@@H](Cc2ccccc2)C(=O)NCc2cccs2)nc(NCCc2ccccn2)n1 | 0 |
| COc1cc(C=CC(=O)N2CCC(CCN3CCC(c4c[nH]c5ccccc45)CC3)CC2)cc(OC)c1 | 0 |
| COc1cc2nc(N3CCC(CNC(=O)c4ccc(NC(=O)c5ccc(Cl)cc5)cc4)CC3)nc(N)c2cc1OC | 0 |
| CCNC1=NC2=C(CC(C(C)(C)C)CC2)C2(CCC(C(C)(C)C)CC2)S1 (stereo not drawn) | 4 |
| Cc1ccc(Cc2c[nH]c(NCCSCc3ccc(CN4CCOCC4)o3)nc2=O)cn1 | 0 |
| Cc1cc(-c2c[nH]c3ncc(-c4cccc5ncccc45)cc23)ccc1C(=O)O | 0 |
| Cc1cccc2nc(-c3ccc(-c4ccc(CN5CCCCC5)cc4)cc3)[nH]c12 | 0 |
| Cc1cc(I)ccc1Nc1nc2nonc2nc1Nc1ccc(I)cc1C | 0 |
| CS(=O)(=O)c1ccc(CNCc2ccc(-c3cccc(-c4nc5cc(C(F)(F)F)ccc5[nH]4)c3)cc2)cc1 | 8 |
